From PubChem BioAssay (NCI)
About 83,000 compounds went through this panel and 20% of them were active in at least one assay; those are over-represented in the sample as a whole.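 Values shown are percent growth following 48 h exposure of cells in 96-well plates to a single concentration of compound; below 10 was considered active.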 A number with no mark means an inactive call. Active and inactive are the calls of the source.

Experiments:
Test in all cases: NCI-60 one-dose screen, 48 h (100 = growth as untreated, 0 = no growth, -100 = all killed)
HOP-62 NSCLC = conditions: 10 µM unless noted
NCI-H460 lung = conditions: 10 µM unless noted
HOP-92 NSCLC = conditions: 10 µM unless noted
NCI-H522 lung = conditions: 10 µM
A549/ATCC NSCLC = conditions: 10 µM unless noted
786-0 renal = conditions: 10 µM unless noted
COLO 205 colon = conditions: 10 µM unless noted
NCI-H322M lung = conditions: 10 µM unless noted

| SMILES | growth (HOP-62 NSCLC) | growth (NCI-H460 lung) | growth (HOP-92 NSCLC) | growth (NCI-H522 lung) | growth (A549/ATCC NSCLC) | growth (786-0 renal) | growth (COLO 205 colon) | growth (NCI-H322M lung) |
| --- | --- | --- | --- | --- | --- | --- | --- | --- |
| CCCCC(=O)N/N=C/c1cc(I)cc(I)c1O | 42.5% | 28.1% | 48.7% | 60.5% | 46.6% | 56.9% | 57% |  |
| COc1cccc(C2C3=C(COC3=O)N(CCO)c3cc4c(cc32)CCC4)c1 (stereo not given) | 19.2% | 1.42% (active) | 48.2% | -50.4% (active) | 12.1% | 0.563% (active) | -78.5% (active) | 30.3% |
| N#Cc1c(O)c2c(c(O)c1C#N)C(=O)c1ccccc1C2=O | 59.8% | 22.7% | 88.5% | -5.65% (active) | 27.3% | 90.9% | -4.03% (active) | 38.4% |
| CN1CCN(CCCn2c3c(sc4ncccc43)c(=O)n3nnc(-c4ccccc4)c23)CC1 | -75.8% (active) | -70.7% (active) | 59.6% | -73.5% (active) | -74.7% (active) | 95.4% | 63.6% |  |
| CCCCCCCCCCCC(=O)[O][Sn]([CH2]CCC)([CH2]CCC)[CH2]CCC | -94.9% (active) | -55.2% (active) | -95.7% (active) | -96% (active) | -91.1% (active) | -99.7% (active) | -78.2% (active) |  |
| Cc1cc(C)c(S(=O)O)c(C)c1 |  | 109% | 93.1% |  | 109% | 112% | 126% | 124% |
| Cc1nc2cc(Nc3nc(N4CCOCC4)nc(N4CCN(C)CC4)n3)ccc2n1Cc1ccccc1 | 95% | 107% | 82.9% | 92.6% | 102% | 97.5% | 111% |  |
| Cn1c2ccc(Cl)cc2c2nn(C(=O)c3ccccc3)c(=O)nc21 | 101% |  |  | 101% | 113% | 113% | 123% | 106% |
| Cc1nc2cc(Nc3nc(Nc4ccc(F)cc4)nc(N4CCN(C)CC4)n3)ccc2n1Cc1ccccc1 | 58.2% | 3.42% (active) | 2.5% (active) | -55.1% (active) | 7.21% (active) | -83.1% (active) | -55.5% (active) |  |
| Cc1cc[n+](CCc2ccccc2)cc1 |  |  |  |  | 89.4% |  |  |  |
| COc1cccc(C2C3=C(COC3=O)N(CCO)c3cc4c(cc32)OCO4)c1 (stereo not given) | 30.4% | 12.3% |  |  | 25.9% | 18.5% | -27.1% (active) | 48.9% |
| O=C(c1ccccc1)C(Br)C(Br)c1cccc([N+](=O)[O-])c1 (stereo not given) |  | 90.2% | 65.1% | -68.8% (active) | 92.7% | 90.1% | -95% (active) | 101% |
| O=S(=O)(OCCO)c1ccccc1 | 126% | 113% | 101% | 95.5% | 97.2% | 108% | 118% | 103% |
| COc1ccc(/C=C(\C#N)c2ccc(OC)cc2)cc1 | 67.1% | 50.9% |  |  | 54.3% | 90.1% | 78.7% |  |
| CC(=O)Nc1ccc(S(=O)(=O)N/N=C\c2ccc(Cl)c(Cl)c2)cc1 | 100% | 101% | 72.1% |  | 93.8% | 113% | 109% |  |
| COc1cccc(-c2ccc3c(c2)C2CCN(Cc4ccccc4)C3C2)c1 (stereo not given) | 72.2% | 93.5% | 41% | 55.1% | 71.2% | 77.4% | 79.3% |  |

| SMILES | growth (HOP-62 NSCLC) | growth (NCI-H460 lung) | growth (HOP-92 NSCLC) | growth (NCI-H522 lung) | growth (A549/ATCC NSCLC) | growth (786-0 renal) | growth (COLO 205 colon) | growth (NCI-H322M lung) |
| --- | --- | --- | --- | --- | --- | --- | --- | --- |
| Cc1nc2cc(Nc3nc(Nc4ccc(F)cc4)nc(N4CCCC4)n3)ccc2n1Cc1ccccc1 | -22.5% (active) | -30.4% (active) | -12.3% (active) | -4.13% (active) | -0.672% (active) | -21.7% (active) | -72.6% (active) | 21.4% |
| COc1ccc(-n2ncc3c4nc(OC)c(S(=O)(=O)c5ccccc5)cc4ccc32)cc1 | 47.5% | 78.9% | 26.7% | 61.3% | 71.3% | 47.2% | 96.6% |  |
| COc1cc(C2=NN(c3ccc(S(N)(=O)=O)cc3)C(c3ccc(Cl)cc3)C2)cc(OC)c1OC (stereo not given) | 60.6% | 25.8% | 23.3% | 44.9% | 26.2% | 66.5% | 48.5% | 66.9% |
| COc1cc2nc(N3CCC[C@H](NC4=CC(=O)c5ccccc5C4=O)C3)nc(N)c2cc1OC | 64% | -65.7% (active) |  | 74.4% | -80.6% (active) | -92.7% (active) | -79.6% (active) | -72.2% (active) |
| O=C(Nc1ccc(F)cc1)c1ccc(C(=O)Nc2ccc(F)cc2)cc1 | 98.2% | 105% | 105% | 111% | 98.9% | 98.8% | 114% |  |
| Clc1ccc(C2=NN(c3ccccc3)[C@H](c3cn(-c4ccccc4)nc3-c3ccccc3)C2)cc1 | 108% | 108% |  |  | 97.8% | 103% | 114% | 101% |
| COc1ccc(-n2ncc3c2ccc2cc(S(=O)(=O)c4ccccc4)c(=O)n(C)c23)cc1 | 72.5% | 88.8% | 37.2% | 33.2% | 86.8% | 82.3% | 108% |  |
| C=CC[P+](c1ccccc1)(c1ccccc1)c1ccccc1 | 81.7% | 53.5% | 25.4% | 15.1% | 69.6% | 84.5% | 32.8% |  |
| COc1ccc(-c2nc3sccn3c2/C=C/C(=O)c2cc(OC)c(OC)c(OC)c2)cc1OC | 36.9% | 6.91% (active) | 0.346% (active) | 15.3% | 54.4% | 27.7% | 29.6% | 57.9% |
| NC1=NC(c2ccccc2OS(=O)(=O)c2ccc(Br)cc2)n2c(nc3ccccc32)N1 (stereo not given) | 75.2% | 97.6% | -1.3% (active) | 82% | 95.9% |  | 91.8% | 101% |
| Nc1nc(N)c(N=Nc2c(Br)cc(S(N)(=O)=O)cc2Br)c(N)n1 | 103% | 105% | 85% | 97.9% | 97.4% | 106% | 104% |  |
| Cc1ccc(-c2c3c(N)c4c(nc3nc3c2c(C)nn3-c2ccccc2)CCCC4)cc1 | 106% | 101% | 81.6% | 91.6% | 93.3% | 91.6% | 92.3% |  |
| Cc1nc(NN)c([N+](=O)[O-])c(NN)n1 | 110% | 103% | 102% |  | 100% | 104% | 118% | 110% |
| COC(=O)CCC(=O)c1ccccc1 | 116% | 106% |  | 106% | 95.4% | 94.7% | 115% | 119% |
| Cc1nn(CC(=O)O)c2c1C(=O)CC(C)(C)C2 | 91.1% | 107% |  | 96.7% | 102% | 89.8% | 117% | 115% |
